test system: PRP4; settings: concentration: 1 μM, replicates: in singlicate; n = 1
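Further: KINOMEscan kinase panel screen.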

Q: Which “%Inh” value does the source give for Cl.Cl.NCC(NCc1ccc(-c2ccnc3[nH]ccc23)s1)c1ccccc1 (centres unmarked) [GSK1321565] here?
A: 86%

Q: How did the “%Inh” value turn out when CCn1c(-c2nonc2N)nc2c(C#CC(C)(C)O)nc(OC[C@H](N)c3ccccc3)cc21 [GSK943949] was run?
A: 10%

Q: How did the “%Inh” value turn out when COCCOCCOc1cc2ncc3c4ccc(C#N)cc4[nH]c3c2cc1OC was run?
A: 19%

Q: Which “%Inh” value does the source give for Clc1ccc(-c2nn3ncccc3c2-c2ccnc(Nc3ccc4c(c3)OCCO4)n2)cc1 [GW829116] here?
A: 0%

Q: With COc1cccc(NC(=O)NC2CCN(c3ccnc(Nc4cc(OC)c(OC)c(OC)c4)n3)C2)c1 (centres unmarked) [GSK1379763] as the compound, how does the “%Inh” value read?
A: 26%

Q: Which “%Inh” value does the source give for COc1cccc(C(=O)Nc2cccc(Oc3ccc4nc(NC(=O)C5CC5)cn4n3)c2)c1 here?
A: 0%

Q: For CN(C)Cc1ccc(-c2ccc3c(Nc4ccc(Oc5ccccn5)cc4)ccnc3c2)o1 [GW567148], which “%Inh” value is on record?
A: 4%

Q: How did the “%Inh” value turn out when Nc1ncc(-c2cccnc2)c2scc(-c3ccc4c(c3)CCN4C(=O)Cc3ccccc3)c12 [GSK683281] was run?
A: 0%

Q: COc1ccc(Nc2nccc(NCCNC(=O)c3cc4ccccc4s3)n2)cc1 [GSK1379896] was tested. Which “%Inh” value did it give?
A: 17%

Q: With O=C(Nc1n[nH]c2nc(-c3ccc(O)cc3)ccc12)C1CC1 [SB-710363] as the compound, how does the “%Inh” value read?
A: 0%

Q: Which “%Inh” value does the source give for O=C(Nc1cccc(-c2nn3ccccc3c2-c2ccnc(Nc3cccc(F)c3)n2)c1)c1c(F)ccc(F)c1Cl [GSK357952] here?
A: 8%

Q: With CN1CCN(Cc2cccc(-c3ccc4c(Nc5ccc(Oc6ccccc6)cc5)ccnc4c3)c2)CC1 [GW578342] as the compound, how does the “%Inh” value read?
A: 27%

Q: With COc1cc(Nc2nccc(N3CCC(NC(=O)Nc4cccc(C(C)=O)c4)C3)n2)cc(OC)c1OC (centres unmarked) [GSK1379753] as the compound, how does the “%Inh” value read?
A: 14%

Q: How did the “%Inh” value turn out when c1ccc(Oc2ccc(Nc3ccnc4cc(-c5ccc(CNCCN6CCOCC6)o5)ccc34)cc2)nc1 [GW567145] was run?
A: 36%

Q: With CC(C)c1nc(-c2cccc(NS(=O)(=O)c3c(F)cccc3F)c2F)c(-c2ccnc(Nc3ccc(N4CCOCC4)nc3)n2)s1 [GSK2008607] as the compound, how does the “%Inh” value read?
A: 0%

Q: With C[C@@H](Oc1cc(-n2cnc3cc(-c4ccnc(NCCS(C)(=O)=O)c4)ccc32)sc1C(N)=O)c1ccccc1Cl [GSK907232] as the compound, how does the “%Inh” value read?
A: 60%

Q: For Cn1cc(-c2[nH]c3cc(NC(=O)[C@H](N)C4CCCCC4)cc4c3c2C=NNC4=O)cn1, which “%Inh” value is on record?
A: 68%

Q: CCS(=O)(=O)c1ccc(OC)c(Nc2nccc(-c3c(-c4cccc(NC(=O)c5c(F)cccc5F)c4)nn4ncccc34)n2)c1 [GSK326180] was tested. Which “%Inh” value did it give?
A: 20%

Q: Which “%Inh” value does the source give for Cl.NC(=O)c1cccc(Nc2nccc(Nc3ccc(Oc4c(Cl)cccc4Cl)c(Cl)c3)n2)c1 [GW659009] here?
A: 20%

Q: Nc1ncc(-c2ccc3nccc(-c4ccncc4)c3c2)cc1S(=O)(=O)N1CCOCC1 [GSK1627798] was tested. Which “%Inh” value did it give?
A: 3%

Q: How did the “%Inh” value turn out when Cn1cc(-c2ccc3c(c2)CCN3C(=O)Cc2cccc(Cl)c2)c2c(N)ncnc21 [GSK2606590] was run?
A: 2%

Q: How did the “%Inh” value turn out when CC(C)(C)c1ccc2nccc(Nc3cccc(O)c3)c2c1 [GW856795] was run?
A: 27%

Q: With CC(=O)Nc1nc2cnc(Nc3cc(NC(=O)c4cccc(C5(C#N)CC5)c4Cl)ccc3C)nc2s1 as the compound, how does the “%Inh” value read?
A: 6%

Q: How did the “%Inh” value turn out when COc1cc(Nc2nccc(N3CCC(NC(=O)c4cc5ccccc5s4)C3)n2)cc(OC)c1OC (centres unmarked) [GSK1379760] was run?
A: 48%

Q: Which “%Inh” value does the source give for Cc1occc1-c1ncc(OC[C@@H](N)Cc2c[nH]c3ccccc23)cc1-c1ccc2[nH]nc(C)c2c1.O=C(O)C(F)(F)F [GSK682037] here?
A: 11%

Q: How did the “%Inh” value turn out when C[C@@H]1CC[C@@H](C(=O)Nc2ccccc2)CN1c1cc(-c2ccc3c(N)n[nH]c3c2)nc(N)n1 [GSK2286062] was run?
A: 13%

Q: For CCn1c(-c2nonc2N)nc2c(C#CC(C)(C)O)ncc(OCCCCN)c21.O=C(O)C(F)(F)F.O=C(O)C(F)(F)F [GSK507274], which “%Inh” value is on record?
A: 2%

Q: How did the “%Inh” value turn out when O=c1[nH]cc(-c2ccc(N3CCOCC3)cc2)c2sc(-c3cn[nH]c3)cc12 [GSK2276055] was run?
A: 0%

Q: COc1cccc(C2=C(Nc3ccc(Cl)c(C(=O)O)c3)C(=O)NC2=O)c1 [SB-390769] was tested. Which “%Inh” value did it give?
A: 31%
